# Hits are enriched below; roughly 6% of the tested compounds scored in any of these assays.
# DRD3 antagonist: blocks the human D3 dopamine receptor. P35462. D3R cells, DiscoveRx beta-arrestin luminescence, antagonist mode; stronger effect = lower value. max response, negative = inhibition, %. 360,000 tested, 2.5% active. AID 652054; in the data active = max response below about -50%; inconclusive = no clear call, values can overlap the other calls; note: % is set by controls: 0 for no effect and ±100 for the full control effect
# Target sequence (P35462 whole entry, looked up): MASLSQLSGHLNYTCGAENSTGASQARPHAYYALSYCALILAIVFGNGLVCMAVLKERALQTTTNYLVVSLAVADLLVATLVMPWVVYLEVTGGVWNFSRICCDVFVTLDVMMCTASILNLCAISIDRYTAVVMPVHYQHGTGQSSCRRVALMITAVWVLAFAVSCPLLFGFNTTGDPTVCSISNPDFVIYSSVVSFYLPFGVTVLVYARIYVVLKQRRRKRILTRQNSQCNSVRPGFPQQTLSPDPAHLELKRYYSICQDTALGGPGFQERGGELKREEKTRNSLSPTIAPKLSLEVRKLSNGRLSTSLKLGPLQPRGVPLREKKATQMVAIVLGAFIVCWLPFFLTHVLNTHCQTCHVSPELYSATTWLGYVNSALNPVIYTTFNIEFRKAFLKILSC
#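 Cells expressing the human receptor were seeded at 1500 cells/well, incubated overnight at 37 degrees C in 5% CO2, then exposed to library compounds with dopamine controls for 90 minutes at 37 degrees C before luminescent detection.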
# D3 ag: agonists of human D3 dopamine receptor. 410,000 tested, 0.58% active. max activation, %. P35462. D3R DiscoveRx beta-arrestin cells, luminescence, 90 min; in the data active = max activation above about 30%; note: 0% is about no effect
#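 Agonist mode: compounds and dopamine controls were applied to plated cells for 90 min at 37 degrees C after an overnight attachment at 1500 cells/well. Luminescent read-out followed 30 - 60 minutes at room temperature with DiscoveRx detection reagent.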
# D1 potentiator: potentiators of human D1 dopamine receptor; HEK293 TREx D1 cells, calcium flux, dopamine EC20 potentiation; 360,000 tested, 0.036% active; AID 504651; P21728; potentiation, % at 10 µM; in the data active = potentiation above about 30%; note: 0% is about no effect
# D1 agonist: agonists of human D1 dopamine receptor. P21728. HEK293 T-REx D1 cells, calcium flux, agonist mode. activation, % at 2 µM. 360,000 tested, 1% active. AID 504660; in the data active = activation above about 30%; note: 0% is about no effect
#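 Inducible HEK293 T-REx D1 cells, force-coupled to calcium signalling, were plated at 4000 cells/well with tetracycline and held overnight at 30 C. After no-wash calcium dye loading, compound-evoked calcium rise over 180 s flagged agonists.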
# D1 antag: blocks dopamine activation of the human D1 receptor; P21728; HEK293 TREx D1 cells, calcium flux, dopamine EC80; stronger effect = lower value; activity change, negative = inhibition, % at 10 µM; 360,000 tested, 3.2% active; in the data active = activity change below about -30%; note: % is set by controls: 0 for no effect and ±100 for the full control effect
#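 Inducible Hek293 Trex D1 cells (tetracycline, overnight, 30 C). Calcium dye 30–90 min RT. Antagonist mode: EC80 dopamine added after 180 s compound read.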
# * = called active by the depositor; u = inconclusive; x = no result shown; ! = not confirmed by another sample.
SMILES,DRD3 antagonist,D3 ag,D1 potentiator,D1 agonist,D1 antag
C[C@H](CCC(=O)OCc1cn(CC(=O)c2ccc(O)cc2)nn1)C1CC[C@H]2[C@@H]3CC[C@@H]4C[C@H](O)CC[C@]4(C)[C@H]3C[C@H](O)[C@]12C (some centres undefined),37,44*,x,x,x
O=C1NC[C@H](c2ccccc2)OC(=O)[C@@H](Cc2ccc(F)cc2)CC/C=C/C[C@H]1CC(=O)N(CCO)Cc1ccccc1,19,-6,x,x,x
Cc1nc(C(=O)Nc2cc(F)cc(Cl)c2)sc1C1(C)CC(c2ccccc2)=NO1 (centres undefined),8,41*,x,x,x
CCc1nc2c(OCC3CCCCC3)cccn2c1N(C)C(=O)c1ccccc1F,-57*,-4,x,x,x
CC(Oc1cc2oc(=O)cc(-c3ccccc3)c2cc1Cl)C(=O)NCC1CCC(C(=O)O)CC1 (centres undefined),24,3,-5,2,-10
Cc1cccc(NS(=O)(=O)c2cnc(Cl)c(Br)c2)n1,-17,-5,-3,4,-2
Cc1ccc(-n2nc(-c3ccc(N)cc3)cc2N)cc1,6,-6,0,0,-7
CN1CCN(S(=O)(=O)c2cccc(C(=O)NC3(C)CCS(=O)(=O)C3)c2)CC1 (centres undefined),7,1,0,1,-13
Nc1ncc(S(=O)(=O)N2CCN(c3ccccc3)CC2)cn1,x,-16,-1,1,14
Cc1cc(C(=O)CSc2nnc(-c3cccs3)o2)c(C)n1-c1ccccc1,49,3,2,2,-55*
CC(C)Oc1cccc(C(=O)C2CCCN(Cc3cnc(N4CCCC4)s3)C2)c1 (centres undefined),-83*,-18,2,14,41
COc1ccc(CCN(C)CCCC(C#N)(c2cc(OC)c(OC)c(OC)c2)C(C)C)cc1OC (centres undefined),-57*,-84,-5,6,9
CCNc1nc(N)nc(Oc2ccc(OCC(=O)OC)nn2)n1,x,-5,0,0,-7
CC(C)c1ccc(CN2CCN(C(=O)CSc3nnnn3C3CC3)CC2)cc1,1,-6,-2,5,-36*
O=C(Nc1ccc(C(=O)NCCCN2CCCCC2)cc1)C1=CSCCO1,12,-5,-3,2,13
COc1ccc(OC)c(/C=N/NC(=O)c2cc(-c3ccc(C)o3)nc3ccccc23)c1,20,37*,0,1,10
O=C(CCCN1C(=O)c2cccnc2C1=O)Nc1ccc(Br)cc1,-9,-7,-5,-1,-55*
COc1cc(OC)cc(C(=O)NC(C(=O)NNC(=O)c2ccc(C)cc2)C(C)C)c1 (centres undefined),-16,-9,5,1,15
O=C(Nc1ccncc1)C1c2ccccc2Oc2ccccc21,21,6,-5,44*,39
CCOc1ccc(S(=O)(=O)N(CC(=O)NCCSc2ccc(C)cc2)c2ccccc2)cc1,x,-2,-1,9,4
COc1ccc(NC(=O)CCCc2nnc3n(C)c(=O)c4sccc4n23)cc1,6,-3,-10,2,-31*
Cc1ccc(C(=O)NC2CCN(Cc3ccccc3)CC2)cc1S(=O)(=O)N1CCOCC1,-67*,-34,1,2,-14
COC(=O)c1c(NC(=O)c2ccc(S(=O)(=O)N3CCCC(C)C3)cc2)sc2c1CCN(C(C)C)C2 (centres undefined),x,-14,-2,-1,-4
COc1cccc(OCC(O)CN2CCN(c3ccc(F)cc3)CC2)c1 (centres undefined),u,-7,-11,10,6
COc1ccc(CCC(=O)Nc2ccc(-c3noc(-c4ccc(OC)c(OC)c4)n3)cc2)cc1,48,26,0,10,-12
SMILES,DRD3 antagonist,D3 ag,D1 potentiator,D1 agonist,D1 antag
CCN(CC)c1ccc2cc(-c3nnc(Nc4ccc(C)cc4)s3)c(=O)oc2c1,x,-1,-1,421*,-60*
CC1=C([N+](=O)[O-])C(c2ccccc2)NC(=O)N1 (centres undefined),25,2,1,0,-33*
Cc1ccc(NC(=O)Cn2c(=O)c3ccc(Cl)cc3n3nncc23)cc1,x,9,3,1,3
CC(CNC(=O)Cn1ccc2cc(S(=O)(=O)N3CCCCC3)ccc21)c1ccccc1 (centres undefined),x,-5,-1,5,-10
CCS(=O)(=O)Nc1cc(-c2cn3ccc(C)cc3n2)ccc1C,x,-17,4,2,0
COc1ccccc1N1CCN(CCCCOc2cccc3ccccc23)CC1,-69*,10,-4,1,3
CCOc1ccccc1NC(=O)CN1CCC(NC(=O)c2ccccc2C)CC1,2,7,-4,2,-8
COc1ccccc1CCNC(=O)C(=O)NCC(c1cccs1)S(=O)(=O)c1ccc(C)cc1 (centres undefined),x,-2,-3,8,x
CCCc1cc(=O)n2[nH]c(-c3ccco3)nc2n1,-14,43*,-2,1,10
Oc1cc2c(cc1O)C(c1ccccc1)CNCC2 (centres undefined),12,3,x,x,x
Nc1c([N+](=O)[O-])cc2c3c(cccc13)CC2,-73*,-7,x,x,x
O=C(Nc1nc2ccc(F)cc2s1)c1ccccn1,-73*,-25,-4,5,10
Cc1ccc(C2NC(=O)c3c(sc4c3CCN(C)C4)N2)s1 (centres undefined),-55*,-25,5,21,5
OC(CN1CCN(c2ccccc2)CC1)c1c[nH]c2ccccc12 (centres undefined),-54*,-8,-8,5,-1
C1=CCC(CN2CCN(C3CCCCCC3)CC2)CC1 (centres undefined),u,-17,-4,2,-4
C#CCNC(=O)C1=C[C@@H](c2ccc(Br)cc2)C[C@@H](OCc2ccc(CO)cc2)O1,-13,-12,-4,-5,-31*
O=C(Cn1cncn1)N/N=C/c1ccc(Cl)cc1,7,2,-2,3,-3
CCN(CC)C(=O)C1CCCN(c2ccc([N+](=O)[O-])cc2/C=N/NC(=O)c2ccc([N+](=O)[O-])cc2)C1 (centres undefined),-79*,-7,x,x,x
Cc1ccc(-c2cc(-c3ccccc3)c(C#N)c(SCC(O)CS(=O)(=O)Cc3ccccc3)n2)cc1 (centres undefined),x,-3,1,11,-39*
CCNC(=O)[C@@H]1CCCN1C(=O)[C@H](CCCN=C(N)N)NC(=O)[C@H](CC(C)C)NC(=O)[C@@H](Cc1c[nH]c2ccccc12)NC(=O)[C@H](Cc1ccc(O)cc1)NC(=O)[C@H](CO)NC(=O)[C@H](Cc1c[nH]c2ccccc12)NC(=O)[C@H](Cc1cnc[nH]1)NC(=O)[C@@H]1CCC(=O)N1,x,-16,x,x,x
Cc1ccc(NC(=O)C2CC(=O)N/C(=N/N=C/c3ccco3)S2)cc1C (centres undefined),-1,5,-4,3,-83*
CCOc1ccc2nc(N3CCCC(C(=O)N4CCN(CC)CC4)C3)sc2c1 (centres undefined),-65*,-2,2,2,-8
Cc1ccc(O)c(C(=O)c2cc(C#N)c3nc4ccccc4n3c2)c1,10,10,8,62*,7
